A selection: hits, their analogues and other compounds. The true share with any hit is near 4%.
ADAM10 inh – human ADAM10 inhibitors, primary screen, biochemical, QFRET, HTS; AID 720582, 2013; inhibition, % at 7 µM; 0.62% of 370,000 active; Disintegrin and metalloproteinase domain-containing protein 10 (Homo sapiens), O14672; recombinant ADAM10, EDANS/DABCYL FRET peptide cleavage, 3 h;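 active = inhibition above a per-campaign cutoff equal to the mean of compounds falling between control-based bounds plus 3 SD, cut at about 20% in these data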
Target sequence (O14672 214-748 limits assumed): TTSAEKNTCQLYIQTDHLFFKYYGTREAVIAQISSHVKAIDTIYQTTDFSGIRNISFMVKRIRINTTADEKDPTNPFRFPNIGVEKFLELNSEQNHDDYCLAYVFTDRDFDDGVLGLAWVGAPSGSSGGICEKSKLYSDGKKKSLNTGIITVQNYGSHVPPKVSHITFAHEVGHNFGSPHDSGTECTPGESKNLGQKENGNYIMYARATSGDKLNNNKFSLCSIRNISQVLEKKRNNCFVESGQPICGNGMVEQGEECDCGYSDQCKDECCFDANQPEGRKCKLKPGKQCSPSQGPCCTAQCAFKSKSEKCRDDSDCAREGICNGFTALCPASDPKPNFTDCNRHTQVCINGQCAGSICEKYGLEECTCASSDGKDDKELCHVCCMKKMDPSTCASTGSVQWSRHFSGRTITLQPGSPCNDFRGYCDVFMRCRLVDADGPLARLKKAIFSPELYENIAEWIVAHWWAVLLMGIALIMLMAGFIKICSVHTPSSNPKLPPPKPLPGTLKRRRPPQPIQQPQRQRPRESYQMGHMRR
GRIN3A LBD mod – binders of NR3A ligand-binding domain, primary screen, biophysical, differential scanning fluorimetry, uHTS; Glutamate receptor ionotropic, NMDA 3A (GRIN3A) ligand-binding domain; NR3A LBD differential scanning fluorimetry, Tm shift; 0% = protein alone, 100% = glycine-bound protein; Tm shift relative to glycine control, % at 25 µM; 2.5% of 340,000 active;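 active = melting temperature shift of at least 10% of the positive control shift, at one fixed dose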
FAS-TE inh – FAS thioesterase domain inhibitors, primary screen, biochemical, fluorescence intensity, uHTS; Fatty acid synthase (Homo sapiens), P49327; recombinant FAS-TE, OMFH fluorogenic substrate, fluorescence endpoint; inhibition, % at 15 µM; 0.67% of 360,000 active; AID 602261, 2012;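 active = compounds whose normalised, plate-corrected inhibition of enzyme fluorescence in the single-dose primary screen is 50% or more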
aDG glyco up – activators of alpha-DG glycosylation, primary screen, uHTS, Pro5-aDG cells, AlphaScreen; alpha-DG glycosylation AlphaScreen (IIH6); 0% Pro5, 100% B10-LARGE cell signal; activation, % at 10 µM; 0.22% of 360,000 active; AID 624168, 2012;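 active = activation of at least 8% versus controls, or a plate z-score of at least 8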;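 also: Pro5 are CHO cells carrying HIG-tagged alpha-DG that lacks glycosylation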
ADAM17 inh – ADAM17 inhibitors, primary screen, biochemical, QFRET; AID 720648, 2013; recombinant ADAM17, EDANS/DABCYL FRET peptide cleavage; inhibition, % at 6.95 µM; 0.83% of 370,000 active;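 active = inhibition above the mean of compounds lying between control limits plus 3 SD, set per campaign, cut at about 8.5% in these data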
FAS-TE inh conf – FAS thioesterase domain inhibitors, confirmation, biochemical, fluorescence intensity, single concentration; shares compounds with FAS-TE inh; inhibition, % at 15 µM; recombinant FAS-TE, OMFH fluorogenic substrate; 45% of 2,300 active; AID 624325, 2012;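 active = compounds inhibiting the enzyme by at least 50% at 15 µM in any one of the replicates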
Large screens that a line does not name were inactive (follow-up assays come after a bar, where shown).

CN(N=Cc1ccc([N+](=O)[O-])cc1)c1ccccn1	FAS-TE inh 50 (no result: GRIN3A LBD mod) | FAS-TE inh conf inactive
COc1ccc(C(=O)NCC(=O)OCc2ccc([N+](=O)[O-])cc2)cc1	FAS-TE inh 52 | FAS-TE inh conf inactive
CC(=O)NC(c1ccccc1)c1cc([N+](=O)[O-])c2cccnc2c1O (stereo not given)	none
Cc1cc(C)nc(SCc2ccc(C(=O)N/N=C/c3cccc(O)c3O)cc2)n1	none
COc1cc(C(=O)N/N=C/c2coc3ccc(Cl)cc3c2=O)ccc1O	FAS-TE inh 59 | FAS-TE inh conf 66
CN(C(=O)c1cccc(NC(=O)Cc2ccc(NC(=O)C3CCN(S(=O)(=O)c4cccc([N+](=O)[O-])c4)CC3)cc2)c1)C1CC1	none
COC(=O)C(CCCCNC(=O)c1ccc([N+](=O)[O-])cc1)NC(=O)c1ccc([N+](=O)[O-])cc1 (stereo not given)	FAS-TE inh 50 | FAS-TE inh conf 52
O=C(OCc1ccc(Br)cc1)c1cc([N+](=O)[O-])ccc1N1CCOCC1	FAS-TE inh 73 (no result: GRIN3A LBD mod) | FAS-TE inh conf inactive
O=C1C(=O)N(c2cccc(Cl)c2)C(c2ccccc2[N+](=O)[O-])/C1=C(\O)c1ccccc1 (stereo not given)	none (no result: ADAM10 inh, ADAM17 inh)
O=C(O)COc1ccccc1/C=N/NC(=O)CSc1nnc(SCc2cccc3ccccc23)s1	none
O=C(CSc1nc2cc([N+](=O)[O-])ccc2n1-c1ccccc1)NCc1ccc2c(c1)OCO2	FAS-TE inh 52 | FAS-TE inh conf inactive
CSCCC(=O)N1CCCC(CNC(=O)c2ccc(-c3ccccc3)cc2)C1 (stereo not given)	none
CC(=O)Nc1ccc(-c2cn3c(n2)SCC3)cc1	none
Cc1cc(C(=O)COC(=O)c2ccc(N)c([N+](=O)[O-])c2)c(C)n1-c1ccc2c(c1)OCO2	FAS-TE inh 63 | FAS-TE inh conf inactive
CCc1cccc(C)c1NS(=O)(=O)c1cccs1	none
O=C(Nc1cccc(C(=O)O)c1)/C(=C/c1cccc([N+](=O)[O-])c1)NC(=O)c1cccc(Br)c1	FAS-TE inh 62 | FAS-TE inh conf 58
Cc1ccc2cc3cc(C(=O)N4CC(C)CC(C)C4)oc3nc2c1 (stereo not given)	FAS-TE inh 82 | FAS-TE inh conf inactive
Cc1cc([N+](=O)[O-])nn1CC(=O)N/N=C/c1ccccc1Br	FAS-TE inh 63 | FAS-TE inh conf 68
COc1cc([N+](=O)[O-])cc(/C=N/NC(=O)c2cccnc2)c1O	FAS-TE inh 62 | FAS-TE inh conf 74
c1ccc(-c2cnnc(N3CCCCC3)n2)cc1	none
CN(C)/C=C(/C(=O)c1ccccc1)n1cncn1	none
COc1ccccc1NS(=O)(=O)c1ccc(N/N=C/c2c(C)nn(-c3ccccc3)c2N2CCCC2)c([N+](=O)[O-])c1	FAS-TE inh 64 | FAS-TE inh conf inactive
Oc1ccc(NC(=S)Nc2ccc(O)cc2)cc1	none
Cc1ccc(S(=O)(=O)ON2C(=O)c3ccccc3C2=O)c(C)c1	GRIN3A LBD mod 22, FAS-TE inh 75 | FAS-TE inh conf 94
COc1ccc(-c2csc3ncnc(N4CCN(S(=O)(=O)c5cccc(C(F)(F)F)c5)CC4)c23)cc1	FAS-TE inh 50 | FAS-TE inh conf inactive
O=C(Nc1cccc(OC(F)(F)F)c1)C1Cc2c(-c3ccc4c(c3)OCO4)ccnc2O1 (stereo not given)	none (no result: GRIN3A LBD mod)
CCOc1cc(C=NN2CCN(Cc3ccc(C)cc3)CC2)ccc1O	none (no result: GRIN3A LBD mod, FAS-TE inh, aDG glyco up)
C=C(C)C(=O)N1CC2(CC(c3cccc(NC(=O)CCCCC)c3)=NO2)C[C@H]1C(N)=O (stereo not given in full)	none
COc1ccccc1NS(=O)(=O)c1cc(NC(=O)c2cc[n+]([O-])cc2)ccc1N1CCCC1	none
CCOC(=O)c1cc2c(=O)n3ccccc3nc2n(Cc2ccco2)c1=NC(=O)c1ccc(OC)cc1	FAS-TE inh 64 | FAS-TE inh conf 47
CC(=O)Nc1ccc(S(=O)(=O)NN=Cc2ccc(Cl)c(Cl)c2)cc1	none
CCS(=O)(=O)c1ccc2oc(Nc3ccc(C(C)C)cc3)nc2c1	FAS-TE inh 52 | FAS-TE inh conf 47
Cc1ccc(CSCC(=O)N2CCN(c3ccc(F)cc3)CC2)cc1	none
Cc1ccc(C)c(C(=O)COC(=O)c2cc(S(=O)(=O)N3CCOCC3)ccc2F)c1	none (no result: GRIN3A LBD mod)
Cn1cccc1-c1nc2ccc(NC(=O)c3ccco3)cc2[nH]1	none
O=C1Nc2ccccc2N(O)N1c1ccc(Cl)c(Cl)c1	none
COC(=O)[C@@]1(Cc2ccc(OC)cc2)[C@H]2c3cc(C(=O)N4CCCC4)n(CCc4c[nH]c5ccccc45)c3C[C@H]2CN1C(=O)c1ccccc1	FAS-TE inh 58 (no result: GRIN3A LBD mod) | FAS-TE inh conf inactive
CC(C)(CN1CCN(Cc2ccccc2)CC1)NS(=O)(=O)c1ccccc1	none
O=C(CCN1C(=O)C2C3C=CC(C3)C2C1=O)Nc1ccc2c(c1)OCO2 (stereo not given)	none
Cc1cc(Cl)ccc1OC(C)C(=O)Nc1ccc([N+](=O)[O-])cn1 (stereo not given)	FAS-TE inh 52 | FAS-TE inh conf inactive
Cc1ccc([N+](=O)[O-])cc1NC(=O)CN(C(=O)c1ccc(Cl)cc1)C1CCCCC1	FAS-TE inh 86 | FAS-TE inh conf 91
O=C(CN(C(=O)c1ccccc1Cl)C1CCCCC1)Nc1ccc(Cl)c([N+](=O)[O-])c1	FAS-TE inh 62 | FAS-TE inh conf inactive
O=C(NC(Cc1ccccc1)c1nc2ccccc2[nH]1)c1ccc(Cl)c([N+](=O)[O-])c1 (stereo not given)	none
O=[N+]([O-])c1ccc(Sc2nc3ccccc3o2)c([N+](=O)[O-])c1	FAS-TE inh 50 | FAS-TE inh conf 49
Oc1ccc(C[C@@H]2CNCCN2CCc2cc(C(F)(F)F)cc(C(F)(F)F)c2)cc1	none
COc1ccc(C2NC(c3ccc(OC)cc3)C(c3ccccc3)C(=O)C2c2ccccc2)cc1 (stereo not given)	FAS-TE inh 62 | FAS-TE inh conf inactive
COc1ccc(OC)c(S(=O)(=O)Nc2cccc3c(O)cccc23)c1	none
O=[N+]([O-])c1ccc(S(=O)(=O)N/N=C/c2ccc3c(c2)OCO3)cc1	FAS-TE inh 72 | FAS-TE inh conf 74
CC(C)C[C@@]12C(=O)N(c3ccc(Br)cc3)C(=O)N1[C@H](c1ccc(Br)cc1)[C@@H]1C(=O)N(C(C)(C)C)C(=O)[C@@H]12	FAS-TE inh 75 | FAS-TE inh conf 39

Screening data (PubChem BioAssay)
